Shown are actives, neighbours in structure and some others; about 4.2% of the full set was active somewhere.
RecA splice inh = blocks M. tuberculosis RecA intein splicing | actives 0.75% (n = 290,000) | inhibition, % (test concentration not listed) | P9WHJ3 | cell-free RecA intein splicing, fluorescence; in the data active = inhibition above about 30%
Target sequence (P9WHJ3 whole entry, looked up, canonical isoform): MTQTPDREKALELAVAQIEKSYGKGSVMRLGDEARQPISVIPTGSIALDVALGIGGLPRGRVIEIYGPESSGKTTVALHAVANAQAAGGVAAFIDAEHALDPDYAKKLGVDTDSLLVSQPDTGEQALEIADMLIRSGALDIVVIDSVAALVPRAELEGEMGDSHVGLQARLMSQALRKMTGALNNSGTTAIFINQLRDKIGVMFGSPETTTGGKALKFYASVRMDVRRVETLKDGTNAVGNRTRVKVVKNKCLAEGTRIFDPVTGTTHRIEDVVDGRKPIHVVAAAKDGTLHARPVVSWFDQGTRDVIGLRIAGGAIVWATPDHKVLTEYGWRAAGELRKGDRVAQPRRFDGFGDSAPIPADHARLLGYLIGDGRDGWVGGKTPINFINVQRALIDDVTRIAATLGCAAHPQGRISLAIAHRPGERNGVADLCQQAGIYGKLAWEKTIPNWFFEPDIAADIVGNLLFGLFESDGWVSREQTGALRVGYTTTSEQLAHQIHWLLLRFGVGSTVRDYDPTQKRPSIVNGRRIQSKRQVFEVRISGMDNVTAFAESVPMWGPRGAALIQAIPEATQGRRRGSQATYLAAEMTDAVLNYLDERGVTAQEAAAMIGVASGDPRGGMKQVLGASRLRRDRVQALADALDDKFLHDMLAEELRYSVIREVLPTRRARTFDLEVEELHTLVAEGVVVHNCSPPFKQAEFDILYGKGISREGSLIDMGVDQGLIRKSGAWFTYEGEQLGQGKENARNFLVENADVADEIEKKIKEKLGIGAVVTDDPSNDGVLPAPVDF
Mtb FBA inh = inhibitors of M. tuberculosis fructose-bisphosphate aldolase | purified M. tuberculosis FBA, fluorescence read-out | inhibition, % at 1 µM | actives 2.3% (n = 360,000) | AID 588726
GDH-TPI counter-1 = inhibits GDH-TPI coupling enzymes, artifact for Mtb FBA screen; GDH-TPI coupled enzyme counterscreen, NADH absorbance; inhibition, % at 4.8 µM; actives 1.2% (n = 360,000); AID 588335; in the data active = inhibition above about 30%
BJeLR lethal = BJeLR cell viability loss. BJeLR (HRASV12) viability, CellTiter-Glo ATP luminescence, 48 h. inhibition, % (test concentration not listed). actives 0.17% (n = 300,000); in the data active = inhibition above about 50%
PrPC surface inh = reduces human prion protein on the cell surface. P04156. cell surface PrPC, TR-FRET read-out. inhibition, % at 13.8 µM. actives 0.43% (n = 370,000); in the data active = inhibition above about 24%
Mtb FBA inh conf = Mtb FBA inhibition, confirmed | shares compounds with Mtb FBA inh | purified M. tuberculosis FBA, fluorescence read-out | inhibition, % at 1 µM | actives 78% (n = 5,600) | AID 651616
GDH-TPI counter-2 = counter-screen for M. tuberculosis FBA inhibitors: GDH-TPI coupled enzyme inhibition; actives 81% (n = 5,600); inhibition, % at 1 µM; GDH-TPI coupled enzyme counterscreen, fluorescence; shares compounds with Mtb FBA inh; in the data active = inhibition above about 10%
Large screens that a line does not name were inactive (follow-up assays come after a bar, where shown). Cut-off read from the data, not from the text of the source, unless noted: active = inhibition above about 27%; inactive = the rest.

COc1ccc(C(=O)/C=C/c2ccc(OC)c(COc3ccccc3F)c2)cc1	none
Cc1cc(N2CCCCC2)nc2ccc(NC(=O)CCC(=O)NCCC(C)C)cc12	Mtb FBA inh 54 | Mtb FBA inh conf inactive | GDH-TPI counter-2 inactive
CCCCN1CCN(C(=O)C2CCCN(C(=O)c3ccc4c(c3)NC(=O)CS4)C2)CC1 (stereo unspecified)	none (no result: RecA splice inh, Mtb FBA inh, GDH-TPI counter-1, BJeLR lethal)
O=C(NCc1ccco1)C1CCCN(S(=O)(=O)c2ccccc2[N+](=O)[O-])C1 (stereo unspecified)	none (no result: RecA splice inh, Mtb FBA inh, GDH-TPI counter-1, BJeLR lethal)
COc1ccc(NC(=O)C(Sc2ccccc2)c2ccccc2)c(OC)c1 (stereo unspecified)	Mtb FBA inh 72 | Mtb FBA inh conf 45 | GDH-TPI counter-2 33
Cc1ccc2c(c1)N(CCCC(=O)NCc1cccs1)C(=O)CO2	none (no result: RecA splice inh, Mtb FBA inh, GDH-TPI counter-1, BJeLR lethal)
COc1ccc2oc(C(=O)OCC(=O)N3C(C)CCCC3C)c(C)c2c1 (stereo unspecified)	Mtb FBA inh 40 | Mtb FBA inh conf 41 | GDH-TPI counter-2 45
CCn1cc(C(=O)NCc2ccncc2)c(=O)c2cc(F)c(N3CCN(C(=O)c4ccco4)CC3)cc21	Mtb FBA inh 41.8 | Mtb FBA inh conf 35.2 | GDH-TPI counter-2 22.1
c1ccc2c(c1)OCC(c1csc3ncnc(N4CCCCC4)c13)O2 (stereo unspecified)	none
Cc1cnn(-c2ccccc2)c1NC(=O)COCc1ccccc1	none (no result: RecA splice inh, Mtb FBA inh, GDH-TPI counter-1, BJeLR lethal)
CC[C@@H](C)[C@H](NC(=O)Cc1c(C)c2c(cc(C)c3c(C)c(C)oc32)oc1=O)C(=O)O	none
CNC(=O)c1cn2c3c(ccc(Cl)c3c1=O)OC(C)C2 (stereo unspecified)	Mtb FBA inh 37 (no result: RecA splice inh, BJeLR lethal) | Mtb FBA inh conf inactive | GDH-TPI counter-2 inactive
COc1ccc(CN(C2CCCC2)S(=O)(=O)c2cc(Br)ccc2Br)c(OC)c1	none (no result: RecA splice inh, Mtb FBA inh, GDH-TPI counter-1, BJeLR lethal)
Oc1ccc(Cl)cc1/C=N/c1nccs1	none
COc1ccc(Cn2ccc3ccc(-c4ccc5ccn(C(=O)c6cccc(OC)c6)c5c4)cc32)cc1	none (no result: RecA splice inh, Mtb FBA inh, GDH-TPI counter-1, BJeLR lethal)
O=C1NC(C2CC3C=CC2C3)Nc2ccccc21 (stereo unspecified)	Mtb FBA inh 63 (no result: RecA splice inh, BJeLR lethal) | Mtb FBA inh conf active | GDH-TPI counter-2 172
COC(=O)C[C@@H]1CC[C@H]2[C@@H](COc3ccc(NC(=O)c4ccc(C(F)(F)F)cc4)cc3C(=O)N2C)O1	none (no result: RecA splice inh, Mtb FBA inh, GDH-TPI counter-1, BJeLR lethal)
O=c1[nH]cnc2nn(-c3ccccc3)nc12	Mtb FBA inh 99 | Mtb FBA inh conf inactive | GDH-TPI counter-2 inactive
COc1cc(NCCCCC(C)N)c2nccc(C)c2c1 (stereo unspecified)	none (no result: RecA splice inh, BJeLR lethal)
COc1cc(C2c3c([nH]c(=O)[nH]c3=O)Nc3ccc4ccccc4c32)cc(OC)c1OC (stereo unspecified)	Mtb FBA inh 34 | Mtb FBA inh conf 90 | GDH-TPI counter-2 75
COc1ccc(OC)c(/C=C/C(=O)Oc2ccc(C(C)=O)cc2)c1	Mtb FBA inh 33 | Mtb FBA inh conf 132 | GDH-TPI counter-2 107
COc1ccc(Cn2c(C)nc3c(c2=O)c2nc4ccccc4nc2n3Cc2ccco2)cc1	none (no result: RecA splice inh, BJeLR lethal)
COC(=O)[C@]12C[C@H](CC(=O)N3CCCC3)C(=O)N(Cc3ccc(Cl)cc3Cl)C1=C[C@H](C(C)(C)C)O[C@@H]2C	none (no result: RecA splice inh, Mtb FBA inh, GDH-TPI counter-1, BJeLR lethal)
CCOC(=O)c1c(-c2ccccc2)csc1NC(=O)CSc1ccccc1	none
Cc1cccc(C=Nc2ccc3c4c(cccc24)CC3)c1O	Mtb FBA inh 37 | Mtb FBA inh conf 54 | GDH-TPI counter-2 55
CC(=O)N(CC(=O)Nc1nn(-c2ccccc2)nc1C(N)=O)Cc1ccccc1	Mtb FBA inh 43 | Mtb FBA inh conf inactive | GDH-TPI counter-2 inactive
Cc1nc2c(C(=O)N3CCOCC3)cnn2c(C)c1Cc1ccc(Cl)cc1	Mtb FBA inh 38 | Mtb FBA inh conf 200 | GDH-TPI counter-2 171
Cc1cc(N2CCOCC2)nc2ccc(NC(=O)CCC(=O)N3CCC4(CC3)OCCO4)cc12	Mtb FBA inh 58 | Mtb FBA inh conf active | GDH-TPI counter-2 active
N#Cc1cnn2c3c(cnc12)C(=O)N1CCc2ccccc2C1C3 (stereo unspecified)	Mtb FBA inh 27 | Mtb FBA inh conf 87 | GDH-TPI counter-2 64
O=S(=O)(c1ccccc1)c1ncc(C(F)(F)F)cc1O	none
Fc1ccc(NC2CCC23CCC(c2ccccc2)CC3)cc1C(F)(F)F (stereo unspecified)	none (no result: RecA splice inh, Mtb FBA inh, GDH-TPI counter-1, BJeLR lethal)
CCCc1[nH]nc2c1C(c1cccnc1)C(C#N)=C(N)O2 (stereo unspecified)	none (no result: RecA splice inh)
Fc1ccccc1/C=N/N1CCN(Cc2ccccc2Cl)CC1	none
CN1CCSc2ccc(C(=O)NCc3ccccc3)cc21	Mtb FBA inh 96 | Mtb FBA inh conf active | GDH-TPI counter-2 167
CN(CCO)CC(O)CN(c1ccccc1)c1ccccc1 (stereo unspecified)	none
CC(C)N1CCc2c(sc(NC(=O)c3cc(-c4cccs4)nc4ccccc34)c2C(N)=O)C1	none (no result: PrPC surface inh)
Cc1c(NC(=S)N/N=C/c2ccc(Br)cc2)c(=O)n(-c2ccccc2)n1C	none
c1ccc(-c2oc3ncnc(NCCCN4CCOCC4)c3c2-c2ccccc2)cc1	Mtb FBA inh 48 | Mtb FBA inh conf inactive | GDH-TPI counter-2 inactive
Cc1ccccc1N(C(=O)c1snc(C(N)=O)c1N)C(C(=O)NC1CCCCC1)c1ccc(O)cc1 (stereo unspecified)	Mtb FBA inh 35 | Mtb FBA inh conf inactive | GDH-TPI counter-2 inactive
CCc1nccc2c1[nH]c1ccccc12	Mtb FBA inh 80.7 | Mtb FBA inh conf active | GDH-TPI counter-2 161.2
CCOc1ccc(C(=O)NCC2CCCO2)cc1OCC (stereo unspecified)	none
Cc1ccc(-n2c3nc(=O)n(C)c(=O)c-3cc3ccccc32)cc1	Mtb FBA inh 27 | Mtb FBA inh conf 93 | GDH-TPI counter-2 87
CCC(C)NC(=O)c1c(N)n(CCCOC)c2nc3ccccc3nc12 (stereo unspecified)	Mtb FBA inh 94 | Mtb FBA inh conf active | GDH-TPI counter-2 active
CCC1(OC(=O)CN(C)C)C(=O)OCc2c1cc1n(c2=O)Cc2cc3c(N)cccc3nc2-1 (stereo unspecified)	Mtb FBA inh 53 (no result: RecA splice inh, BJeLR lethal, PrPC surface inh) | Mtb FBA inh conf inactive | GDH-TPI counter-2 inactive
COc1ccc(-c2nc(C#N)c(NCCc3ccccc3)o2)cc1	Mtb FBA inh 80 | Mtb FBA inh conf 37 | GDH-TPI counter-2 26
CCOC(=O)c1c(C)nn(-c2ccc(NC(=O)/C=C/C(=O)O)cc2)c1C	none
Cc1c(-c2cc(C(=O)O)c3ccccc3n2)cnn1C	Mtb FBA inh 97 | Mtb FBA inh conf 136 | GDH-TPI counter-2 113
C=CCn1c(-c2cccs2)nc2ccccc21	Mtb FBA inh 63 (no result: RecA splice inh, BJeLR lethal) | Mtb FBA inh conf 150 | GDH-TPI counter-2 141
Cc1ccc(-c2nc(CN(C)C)cc(CN(C)C)c2O)cc1	Mtb FBA inh 80 (no result: RecA splice inh, BJeLR lethal) | Mtb FBA inh conf inactive | GDH-TPI counter-2 inactive
COCCCNC(=O)CCC(=O)Nc1ccc2nc(N3CCOCC3)cc(C)c2c1	Mtb FBA inh 88 | Mtb FBA inh conf inactive | GDH-TPI counter-2 inactive
